HT1080 IDH1KD tx: qHTS for induction of synthetic lethality in tumor cells producing 2HG: qHTS for the HT-1080-IDH1KD cell line; HT-1080 IDH1 knockdown viability, ATP luminescence, 48 h; 360,000 compounds, 2% hits; Potency, µM (series often up to 46.1 µM), actives largely listed as cytotoxic
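Viability of IDH1-knockdown HT-1080 fibrosarcoma cells was assessed by CellTiter-Glo after 48 h at 37 °C with titrated compound; concentration-effect curves were classified by fit quality and response size.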
DT40 TDP1 no CPT: qHTS for Inhibitors of human tyrosyl-DNA phosphodiesterase 1 (TDP1): qHTS in cells in absence of CPT; DT40 Tdp1-/- hTDP1 cells, no CPT, ATP luminescence, 48 h; Potency, µM (titrated, usually from 46.2 µM), actives largely listed as inhibitors; 420,000 compounds, 15% hits; AID 686978, 2013; note: nearly all actives have a fitted effect of over 55% in size
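No-CPT arm: Tdp1-/-;hTDP1 DT40 cells (400/well) plus compounds, incubated ≥48 hr at 37 °C. Readout CellTiter-Glo luminescence.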
IL-1B inflam inh: qHTS for Inhibitors of Inflammasome Signaling: IL-1-beta AlphaLISA Primary Screen. 360,000 compounds, 4.7% hits. activity change, % at 57.5 µM. THP-1 LPS/ATP IL-1B secretion, AlphaLISA, 16 h; hits give low values; in the data active = activity change below about -50%; inconclusive = mostly about -30% to -49%
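Secreted IL-1B measured by AlphaLISA bead assay after 16 h compound exposure of THP-1 cells; compounds (final up to 57.5 uM) added 1 h before LPS (250 ng/mL) and ATP (1.25 mM) stimulation; lower signal means less secretion.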
HT1080-NT tox: qHTS for induction of synthetic lethality in tumor cells producing 2HG: qHTS for the HT-1080-NT fibrosarcoma cell line | 360,000 compounds, 1.6% hits | HT-1080-NT fibrosarcoma viability, CellTiter-Glo ATP luminescence, 48 h | Potency, µM (highest dose often 46.1 µM), usual class: cytotoxic;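 note: NT is the 2HG producing partner of a matched IDH1 knockdown line; nearly all actives have a fitted effect of over 55% in size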
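Toxicity toward the 2HG-producing NT line was scored as %Activity, normalised to DMSO and no-cell wells, from CellTiter-Glo luminescence after 48 hours' treatment.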
DT40 TDP1 CPT: qHTS for Inhibitors of human tyrosyl-DNA phosphodiesterase 1 (TDP1): qHTS in cells in presence of CPT. chicken DT40 Tdp1-/-;hTDP1 cells + 20 nM CPT, ATP luminescence, 48 h. Potency, µM (top dose mostly 46.2 µM), hits mostly inhibitors. 420,000 compounds, 12% hits. AID 686979, 2013; note: nearly all actives have a fitted effect of over 55% in size
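Cell growth measured by CellTiter-Glo luminescence after a minimum 48 h, 37 C compound exposure with 20 nM CPT in Tdp1-knockout DT40 cells stably expressing hTDP1, seeded 400/well; qHTS titration format.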
uPA surface inh: qHTS for Inhibitors of Cell Surface uPA Generation | cell surface uPA generation assay, qHTS | Potency, µM (series often up to 38.3 µM), usual class: inhibitors | 330,000 compounds, 0.31% hits; active = well fitted inhibition curve with a large enough effect; inconclusive = small, poorly fitted or top-dose-only effect; inactive = no such curve, though single readings can be large or run the other way; tested in mouse RAW 264.7 cells; note: nearly all actives have a fitted effect of over 55% in size
Of the large screens only hits and unclear results are named; the others gave an inactive call. The list is not random: actives were taken first. Their share in the collection is about 19%. Unless noted, calls come from the whole dose curve; as a rule, active = well fitted curve in the direction sought with a large enough effect; inconclusive = small, poorly fitted or top-dose-only effect, or another doubt; inactive = no such curve, though single readings can be large; an effect the other way counts as inactive or inconclusive.

Cc1ccc(OCC(=O)N(Cc2ccc(N(C)C)cc2)C2CCS(=O)(=O)C2)cc1C (configuration not stated)	IL-1B inflam inh -72
CC1(c2nnnn2Cc2ccccc2)CCC(=O)N1CCOc1ccccc1 (configuration not stated)	DT40 TDP1 no CPT inconclusive, DT40 TDP1 CPT inconclusive (no result: uPA surface inh)
COc1cccc(-c2cncnc2N(C)Cc2ccco2)c1	none (no result: HT1080 IDH1KD tx, IL-1B inflam inh, HT1080-NT tox, uPA surface inh)
CCC1=Nc2cc(C(=O)NCCCN3CCOCC3)ccc2Sc2ccccc21	HT1080 IDH1KD tx inconclusive
COc1ccc(C)cc1NC(=O)Cc1c(C(=O)O)n(C)c2ccccc12	none
Cc1occc1C(=O)N1CCCC(CO)(Cc2ccc(F)cc2F)C1 (configuration not stated)	none
Cc1[nH]c2ccc(C(=O)OC(C)C(=O)N(C)C3CCCCC3)cc2c1C (configuration not stated)	DT40 TDP1 no CPT inconclusive, IL-1B inflam inh -80.6, DT40 TDP1 CPT inconclusive
CC(C)C[C@H]1CN(CCCC[C@H]2CNC(=O)C(=O)N2Cc2ccccc2)C(=O)C(=O)N1CCc1ccc(O)cc1	HT1080 IDH1KD tx inconclusive (no result: uPA surface inh)
CC1=C(C(=O)Nc2ccc(C)cc2C)C(c2ccc(O)cc2)n2nnnc2N1 (configuration not stated)	DT40 TDP1 no CPT inconclusive (no result: HT1080 IDH1KD tx, IL-1B inflam inh, HT1080-NT tox, uPA surface inh)
O=C(NCC(c1cccnc1)N1CCN(c2ccccc2F)CC1)c1ccc(F)cc1 (configuration not stated)	DT40 TDP1 no CPT 20.6µM, DT40 TDP1 CPT 14.6µM (no result: HT1080 IDH1KD tx, IL-1B inflam inh, HT1080-NT tox, uPA surface inh)
NC(=O)c1c(NC(=O)C2COc3ccccc3O2)sc2c1CCN(Cc1ccccc1)C2 (configuration not stated)	HT1080-NT tox inconclusive
CSc1ccc(/C=C2\C=C(C(O)c3ccc(SC)cc3)c3ccccc32)cc1 (configuration not stated)	DT40 TDP1 no CPT 10µM, DT40 TDP1 CPT 10µM (no result: HT1080 IDH1KD tx, IL-1B inflam inh, HT1080-NT tox, uPA surface inh)
CCN1C/C(=C/c2cccs2)c2nc3ccccc3c(C(=O)O)c2C1	none
O=C(COc1ccccc1)NCC(c1ccco1)N1CCN(c2ccccc2F)CC1 (configuration not stated)	HT1080 IDH1KD tx inconclusive, DT40 TDP1 no CPT inconclusive, DT40 TDP1 CPT inconclusive, uPA surface inh inconclusive
Cc1ccc(S(=O)(=O)NN=Cc2ccccc2Cl)cc1	DT40 TDP1 no CPT inconclusive, DT40 TDP1 CPT 23µM (no result: uPA surface inh)
CCOC(=O)C1CCN(Cc2cc(C(C)C)c(O)c(C(C)C)c2)CC1	DT40 TDP1 no CPT 9.2µM, DT40 TDP1 CPT 9.2µM
Cc1ccc(CN2C(=O)c3ccccc3Sc3ccc(C(=O)NCc4ccco4)cc32)cc1	DT40 TDP1 no CPT inconclusive (no result: HT1080 IDH1KD tx, IL-1B inflam inh, HT1080-NT tox, uPA surface inh)
COc1cc(/C=C(\C#N)C(=O)N2CCOCC2)cc(Br)c1O	DT40 TDP1 no CPT inconclusive, DT40 TDP1 CPT inconclusive
CC(C)Cn1c(N)c(C(=O)COC(=O)CCc2nc3ccccc3c(=O)[nH]2)c(=O)n(C)c1=O	DT40 TDP1 CPT inconclusive
O=c1[nH]nc(Cc2ccc([N+](=O)[O-])cc2)c2ccccc12	HT1080 IDH1KD tx inconclusive, DT40 TDP1 no CPT inconclusive, DT40 TDP1 CPT inconclusive
CN(C)S(=O)(=O)c1ccc(C(=O)NCC(C)(C)CN=C2NS(=O)(=O)c3ccccc32)cc1	none
Cc1sc2ccccc2[n+]1CC(=O)O	none
Cc1ccc(S(=O)(=O)Nc2c(C)n(C)n(-c3ccccc3)c2=O)cc1C(=O)OC(C)C(=O)c1ccccc1 (configuration not stated)	uPA surface inh 5.01µM
O=C(CN1C(=O)CCSc2ccc(S(=O)(=O)N3CCCC3)cc21)Nc1cccc(Cl)c1	DT40 TDP1 no CPT inconclusive, DT40 TDP1 CPT 23µM (no result: HT1080 IDH1KD tx, IL-1B inflam inh, HT1080-NT tox, uPA surface inh)
CCN(CC)S(=O)(=O)c1ccc(/C=C/C(=O)N(c2ccccn2)C2CCCCC2)cc1	DT40 TDP1 no CPT 12µM, DT40 TDP1 CPT inconclusive
Cc1cccc(NC(=S)NN(Cc2ccccc2)c2ccccc2)c1C	DT40 TDP1 no CPT 15.8µM, DT40 TDP1 CPT 25.1µM
CCOc1ccc(N(CC(=O)NCCSCc2ccco2)S(=O)(=O)c2ccc(F)cc2)cc1	DT40 TDP1 no CPT 20.6µM, DT40 TDP1 CPT inconclusive
CC1Nc2ncnc(N3CCN(c4ccccc4)CC3)c2N(Cc2ccccc2)C1=O (configuration not stated)	DT40 TDP1 no CPT 16.4µM, DT40 TDP1 CPT inconclusive
N#CC1=C(N)Oc2c(ccc3ccccc23)C1c1ccsc1 (configuration not stated)	HT1080 IDH1KD tx 5.8µM, DT40 TDP1 no CPT 0.581µM, HT1080-NT tox 13µM, DT40 TDP1 CPT 0.82µM
c1cnc2[nH]ccc2c1	none (no result: HT1080 IDH1KD tx, IL-1B inflam inh, HT1080-NT tox, uPA surface inh)
CCc1cccc(NC(=O)CCn2c(=O)c3cccn3c3cccnc32)c1	none (no result: HT1080 IDH1KD tx, IL-1B inflam inh, HT1080-NT tox, uPA surface inh)
c1ccc2c(c1)-c1cccc3cncc-2c13	HT1080 IDH1KD tx inconclusive, DT40 TDP1 no CPT inconclusive, IL-1B inflam inh -84
CCOc1ccc(OCc2ccc(C(=O)NN)o2)cc1	none
O=C(Nc1ccc(Nc2ccccc2)cc1)Nc1ccccc1Cl	HT1080 IDH1KD tx inconclusive, DT40 TDP1 no CPT 7.3µM, IL-1B inflam inh inconclusive, HT1080-NT tox inconclusive, DT40 TDP1 CPT 18µM
CCOc1ccc(N(CC(=O)NCCSCc2ccco2)S(=O)(=O)c2ccc(C)cc2)cc1	DT40 TDP1 no CPT inconclusive, DT40 TDP1 CPT 18.4µM
COc1ccc(C2COc3cc(O)ccc3C2)c(OC)c1O (configuration not stated)	HT1080 IDH1KD tx inconclusive, DT40 TDP1 no CPT 16µM, HT1080-NT tox inconclusive, DT40 TDP1 CPT 18µM, uPA surface inh inconclusive
C#CCn1c(O)c(N=NC(=O)CNC(=O)c2cccnc2)c2ccccc21	none

Source: PubChem (National Center for Advancing Translational Sciences (NCATS))
